Assay [1] is described as follows: NCI Yeast Anticancer Drug Screen. Data for the rad50 strain (AID 155).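 Further: 0% = growth of vehicle-only cultures of the same strain.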 Conditions: S. cerevisiae rad50 strain growth inhibition; at 50.0 µM; stronger effect = higher value. The essentials:
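Genetically altered yeast (DNA repair pathway); compound treatment; growth inhibition vs vehicle ctrl.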

Assay [2] is described as follows: NCI Yeast Anticancer Drug Screen. Data for the mec2-1 strain (AID 157). Conditions: S. cerevisiae mec2-1 strain, at 50.0 µM, stronger effect = higher value. The method in brief: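 Cells of the genetically defined mec2-1 yeast strain are incubated with test compound. Inhibition of growth is calculated against vehicle-treated controls.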
The nature of assay [3]: NCI Yeast Anticancer Drug Screen. Data for the sgs1 mgt1 strain (AID 161).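 Further: 0% = growth of cultures given vehicle only.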 Conditions: S. cerevisiae sgs1 mgt1 strain, at 50.0 µM, stronger effect = higher value. The essentials: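 Inhibition of yeast growth, normalised to vehicle-treated controls, is reported for a strain bearing genetic alterations in DNA damage repair.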
The nature of assay [4]: NCI Yeast Anticancer Drug Screen. Data for the cln2 rad14 strain (AID 165).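 Further: 0% = growth equal to vehicle treated cultures.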 Conditions: S. cerevisiae cln2 rad14 strain, at 50.0 µM, stronger effect = higher value. The essentials:
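The screen exposed genetically defined yeast (cln2 rad14) to test compounds and scored growth inhibition relative to vehicle-treated controls.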

A short description of assay [5]: NCI Yeast Anticancer Drug Screen. Data for the bub3 strain (AID 167). The conditions noted are these: S. cerevisiae bub3 mutant strain, at 50.0 µM, stronger effect = higher value. The method in brief: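 Yeast carrying a defined mutation is treated with each compound, and growth is compared with that of vehicle-exposed cells to give inhibition.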
A short description of assay [6]: NCI Yeast Anticancer Drug Screen. Data for the mlh1 rad18 strain (AID 175). The conditions noted are these: S. cerevisiae mlh1 rad18 strain growth inhibition; at 50.0 µM; stronger effect = higher value. The method in brief: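 Compound-treated yeast growth, normalised to vehicle controls. Strain bears defined DNA repair mutations.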

SMILES strings stand for the structures. About 79,000 compounds went through this panel and 15% of them were active in at least one assay; those are over-represented in the sample as a whole. Unmarked numbers belong to inactive results. Active and inactive are the calls of the source. No stated cut-off is given here; in the data, active means growth inhibition above about 70%; inactive means the rest.

In the case of `O=C(Nc1c(Cl)cccc1Cl)Nc1c(Cl)cccc1Cl`, the growth inhibition in assay [1] is -0.95%; in assay [2], -4.85%; in assay [3], 21.1%; in assay [4] it was 6.7%; in assay [5], 16.8%; in assay [6] it was 10.9%.
In the case of `O=C(/C(=C/c1ccccc1)N1CCOCC1)c1cccc2ccccc12`, the growth inhibition in assay [1] was 18.9%; in assay [2], -2.15%; in assay [3] it was 17.1%; in assay [4], 14.7%; in assay [5], 21.4%; in assay [6], 19.9%.
With `c1ccc2c(c1)oc1cc3c(cc12)n1nnnc1c1cccn31`, the growth inhibition in assay [1] was 9%; in assay [2], -1.25%; in assay [3] it was -3.45%; in assay [4] it was 16.4%; in assay [5], 4.6%; in assay [6] it was -7.8%.
Turning to `O=C1COc2ccccc2OCCOCCOc2ccccc2OC1`, the growth inhibition is 11.2% in assay [1]; -2.9% in assay [2]; -2.7% in assay [3]; -12.2% in assay [4]; 2.3% in assay [5]; -14.9% in assay [6].
Consider `OC1(c2ccccc2)CC2C=CC1C2` (stereo not given), for which the growth inhibition is -5.9% in assay [1]; 8.2% in assay [2]; 8.05% in assay [3]; 17.2% in assay [4]; 15.3% in assay [5]; 5.15% in assay [6].
Consider `CC(N)c1ccc(OCCOc2ccc(C(C)(C)CC(C)(C)C)cc2)cc1` (stereo not given), for which the growth inhibition in assay [1] was 98.9% (active); in assay [2], 99% (active); in assay [3], 42.7%; in assay [4] it was 97.7% (active); in assay [5], 98.9% (active); in assay [6] it was 99% (active).
Regarding `Cc1ccc(N=C(NN(C)C)C(c2ccccc2)c2ccccc2)cc1`, the growth inhibition was 2.55% in assay [1]; -20.1% in assay [2]; 7.95% in assay [3]; -18.9% in assay [4]; 15.4% in assay [5]; -14.2% in assay [6].
In the case of `C=CCSC(=S)Nc1nc2ccc(C)cc2s1`, the growth inhibition in assay [1] is -19.9%; in assay [2], 4.75%; in assay [3], 0.25%; in assay [4], 0.2%; in assay [5], -2.05%; in assay [6], 2.1%.
Consider `C=CCNC(=O)c1ccccc1OCC(=O)O`, for which the growth inhibition in assay [1] is -12.7%; in assay [2], -37.3%; in assay [3], -8.75%; in assay [4], -8.1%; in assay [5], -29.1%; in assay [6], 1.4%.
On to `CC(N)C(=O)NC(C(=O)O)C(C)C` (stereo not given), for which the growth inhibition was -2.4% in assay [1]; -2.55% in assay [2]; -16.1% in assay [3]; -14.7% in assay [4]; 0.3% in assay [5]; -23.4% in assay [6].
Consider `C[C@@H]1OC(=O)N2CCCC(=C3SCCCS3)C12` (stereo not given in full), for which the growth inhibition was 0.6% in assay [1]; -0.05% in assay [2]; -2.6% in assay [3]; -25.1% in assay [4]; 2.7% in assay [5]; -12.2% in assay [6].
With `CCCCCCCCN(CCCCCCCC)CC(O)c1ccc2cc(Br)c3ccccc3c2c1` (stereo not given), the growth inhibition in assay [1] was 25.9%; in assay [2], 26.2%; in assay [3] it was 46.5%; in assay [4], 47.1%; in assay [5], 24%; in assay [6], 49.4%.
For the molecule `CC(=O)/C(=C/N1CCNC1=S)C(=O)Nc1ccc([N+](=O)[O-])cc1`, the growth inhibition is -0.1% in assay [1]; -4.5% in assay [2]; -28.1% in assay [3]; -33% in assay [4]; -12.9% in assay [5]; 5.6% in assay [6].
`CC(=O)OCC(OC(C)=O)C(OC1OC(COC(C)=O)C(OC(C)=O)C(OC(C)=O)C1OC(C)=O)C(OC(C)=O)C(C=O)OC(C)=O` (stereo not given): the growth inhibition was -0.2% in assay [1]; 10.8% in assay [2]; 9.75% in assay [3]; -5.75% in assay [4]; -3.8% in assay [5]; -7.95% in assay [6].
In the case of `O=C(COc1ccc(Cl)cc1)Nc1ccc(S(=O)(=O)O)c2ccccc12`, the growth inhibition in assay [1] was 9%; in assay [2], 0.6%; in assay [3], -12.4%; in assay [4], -5%; in assay [5] it was 1.65%; in assay [6], 13.4%.
For `OCCOc1ccccc1-c1ccccc1`, the growth inhibition is -28.6% in assay [1]; -14.3% in assay [2]; -15.5% in assay [3]; -14% in assay [4]; -29.5% in assay [5]; -7.65% in assay [6].
For the molecule `O=C(Nc1ccc(Cl)c(Cl)c1)Nc1cccc2nsnc12`, the growth inhibition in assay [1] was 4.45%; in assay [2], 7.35%; in assay [3], -2.7%; in assay [4], 13.2%; in assay [5], -1.5%; in assay [6] it was 26.2%.
Regarding `N=c1oc2cc(O)ccc2cc1C(=O)NCc1ccccc1`, the growth inhibition was 17.8% in assay [1]; 27.4% in assay [2]; -2.9% in assay [3]; 20.4% in assay [4]; -8.25% in assay [5]; -7.15% in assay [6].
As for `O=C(C[n+]1ccnc2ccccc21)c1ccc(Br)cc1`, the growth inhibition is 15.7% in assay [1]; -3.05% in assay [2]; 2% in assay [3]; 6.45% in assay [4]; -6.6% in assay [5]; 13% in assay [6].
As to `Cc1cccc(C)c1-n1c(C)nc2[nH]cc(C)c2c1=N`, the growth inhibition is 6.35% in assay [1]; -6.25% in assay [2]; 4.55% in assay [3]; 5.1% in assay [4]; 17.1% in assay [5]; 8.95% in assay [6].
For the molecule `CCOc1ccc(NC(=O)C2=C(C)NC(C)=C(C(=O)Nc3ccc(OCC)cc3)C2c2ccccc2)cc1`, the growth inhibition in assay [1] is -22.9%; in assay [2], -7.4%; in assay [3], -20.9%; in assay [4], -17.1%; in assay [5] it was -16.2%; in assay [6], -18.2%.
Consider `O=C1CSC2=NC3=C(COC/C3=C\c3ccc(F)cc3)C(c3ccc(F)cc3)N12` (stereo not given), for which the growth inhibition in assay [1] is 16.6%; in assay [2], 28.3%; in assay [3], 41.9%; in assay [4], 21.2%; in assay [5], 30.1%; in assay [6] it was 31.2%.
Consider `Cc1cc(OC(N)=S)cc(C)c1Cl`, for which the growth inhibition in assay [1] is 20.6%; in assay [2], 4.2%; in assay [3], 7.6%; in assay [4], -6.25%; in assay [5] it was 3.4%; in assay [6], -2.1%.
On to `Cc1nc2c(=O)[nH]c3ccccc3c2o1`, for which the growth inhibition in assay [1] is -3.25%; in assay [2] it was 7%; in assay [3] it was 3.1%; in assay [4], -7%; in assay [5], -10.3%; in assay [6], -32.4%.
For the molecule `O=c1[nH]cnc2nc(-c3cccc([N+](=O)[O-])c3)[nH]c12`, the growth inhibition in assay [1] was -1%; in assay [2], 30.9%; in assay [3], 12.9%; in assay [4], -13.8%; in assay [5], 5.4%; in assay [6], 24.9%.
In the case of `Cc1c(Cl)cccc1NC(=O)C(=O)C(C(=O)c1ccccc1-c1ccccc1)C1OC(=O)c2ccccc21` (stereo not given), the growth inhibition in assay [1] is -31.9%; in assay [2], -44.5%; in assay [3] it was -14.3%; in assay [4], -41.8%; in assay [5], 11.9%; in assay [6], -23%.
As for `O=C(OCCN1CCCCC1)C(c1ccccc1)C1(O)CCSCC1` (stereo not given), the growth inhibition in assay [1] was 9.6%; in assay [2], 22.9%; in assay [3], 32.6%; in assay [4], 25.9%; in assay [5] it was 17.9%; in assay [6], 5.15%.
`CC(O)C1OC(O)C2OC(C)(C)OC12` (stereo not given): the growth inhibition in assay [1] was 20.1%; in assay [2], 17.4%; in assay [3], 16.4%; in assay [4], -4.35%; in assay [5] it was 14.6%; in assay [6] it was 7.9%.
`CC(=O)CC(C)(C)NC(=S)NCCO`: the growth inhibition in assay [1] was 1.2%; in assay [2] it was -26.5%; in assay [3], 2%; in assay [4], -29.4%; in assay [5], -8.85%; in assay [6], -13.4%.
With `CN(C)CCNC(=O)c1ccc2nc3c(nc2c1)C(=O)c1ccccc1-3`, the growth inhibition in assay [1] is -9.4%; in assay [2] it was -2.85%; in assay [3], 31.3%; in assay [4], 36.8%; in assay [5] it was 3.6%; in assay [6], 15.9%.
With `Cc1ccc(C(=O)OC[C@H]2CC[C@@H](n3cc(N(C)C4CCCCC4)c(=O)[nH]c3=O)O2)cc1`, the growth inhibition in assay [1] was 2.4%; in assay [2], -32.2%; in assay [3], 8.7%; in assay [4], 14.5%; in assay [5], -2.15%; in assay [6], 31.8%.
As for `[N-]=[N+]=NC12CC3CC4C5CC(CC41)CC2[C@H]5C3`, the growth inhibition in assay [1] is 13.1%; in assay [2] it was -5.35%; in assay [3], -6.1%; in assay [4] it was -0.55%; in assay [5], -17.1%; in assay [6], -14.4%.
For `CC(C)OC(=O)NN(C)c1ccccc1`, the growth inhibition is 15.4% in assay [1]; 11.1% in assay [2]; 14% in assay [3]; -54.3% in assay [4]; 3.9% in assay [5]; 13.8% in assay [6].
For the molecule `O=C(Nc1cccc2ccccc12)Oc1cccc2cccnc12`, the growth inhibition in assay [1] is 98% (active); in assay [2], 96.9% (active); in assay [3] it was 97.5% (active); in assay [4], 94% (active); in assay [5] it was 98.5% (active); in assay [6], 98% (active).
With `NCC(NC(=O)OCc1ccccc1)C(=O)O` (stereo not given), the growth inhibition in assay [1] was 3.2%; in assay [2] it was 12.4%; in assay [3] it was 3.3%; in assay [4], 19.1%; in assay [5], 5.7%; in assay [6], 32.1%.
For the molecule `O=C1CC(c2ccccc2)=NCCN1`, the growth inhibition in assay [1] was -9.2%; in assay [2], 16.2%; in assay [3] it was 11.9%; in assay [4], -3.55%; in assay [5], -19.4%; in assay [6] it was -7.25%.
On to `COc1ccc(NC(=O)N(C)C)cc1OC`, for which the growth inhibition is 14.8% in assay [1]; -5.25% in assay [2]; -4.2% in assay [3]; -25.6% in assay [4]; 4.4% in assay [5]; 15.8% in assay [6].
For `CC1=CC=CNC1(N)Br` (stereo not given), the growth inhibition in assay [1] is 3.7%; in assay [2] it was 4%; in assay [3], 15.8%; in assay [4], 19.4%; in assay [5], 7.55%; in assay [6] it was -4.9%.
Consider `C1=C(c2ccccc2)C(OC2Oc3ccccc3C=C2c2ccccc2)Oc2ccccc21` (stereo not given), for which the growth inhibition in assay [1] was 23.1%; in assay [2] it was -2.15%; in assay [3], 6.35%; in assay [4], 11.9%; in assay [5], 22.2%; in assay [6], -3.65%.
As for `O=C(Cc1nc2sc3c(c2c(=O)[nH]1)CCCC3)Nc1ccccc1`, the growth inhibition is -3.1% in assay [1]; -12.3% in assay [2]; 0.05% in assay [3]; 5.9% in assay [4]; -4% in assay [5]; -17.6% in assay [6].

The values above are taken from PubChem BioAssay (NCI).
